Screening data as filed in PubChem.
Only some compounds are listed: those with a hit (about 18% of all), similar ones and a draw of the others.
Six1-Eya2 inh: qHTS Assay for Inhibitors of the Six1/Eya2 Interaction; Homeobox protein SIX1 (Homo sapiens) + Protein phosphatase EYA2 (Homo sapiens), …; AlphaScreen GST-Six1/His-Eya2 binding, biochemical; hits give low values; activity change, % (concentration not given with the values); 360,000 compounds, 0.56% hits; in the data active = activity change below about -65%; inconclusive = mostly about -30% to -63%
Target sequence (O00167 whole entry, looked up): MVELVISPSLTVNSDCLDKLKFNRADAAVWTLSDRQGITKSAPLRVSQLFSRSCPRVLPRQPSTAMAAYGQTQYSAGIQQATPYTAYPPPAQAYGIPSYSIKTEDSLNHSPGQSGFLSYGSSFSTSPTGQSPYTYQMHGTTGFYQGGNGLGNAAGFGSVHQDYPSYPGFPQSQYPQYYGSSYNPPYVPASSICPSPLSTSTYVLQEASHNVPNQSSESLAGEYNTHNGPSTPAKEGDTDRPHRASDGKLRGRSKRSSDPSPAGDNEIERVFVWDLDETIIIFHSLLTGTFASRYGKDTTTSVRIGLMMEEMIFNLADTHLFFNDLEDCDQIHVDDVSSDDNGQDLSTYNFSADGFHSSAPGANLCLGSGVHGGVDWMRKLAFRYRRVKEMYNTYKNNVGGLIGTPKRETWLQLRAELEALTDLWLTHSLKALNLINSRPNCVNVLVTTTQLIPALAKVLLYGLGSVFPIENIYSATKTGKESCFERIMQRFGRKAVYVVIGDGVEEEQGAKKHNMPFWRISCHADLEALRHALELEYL
Target sequence (Q15475 whole entry, looked up): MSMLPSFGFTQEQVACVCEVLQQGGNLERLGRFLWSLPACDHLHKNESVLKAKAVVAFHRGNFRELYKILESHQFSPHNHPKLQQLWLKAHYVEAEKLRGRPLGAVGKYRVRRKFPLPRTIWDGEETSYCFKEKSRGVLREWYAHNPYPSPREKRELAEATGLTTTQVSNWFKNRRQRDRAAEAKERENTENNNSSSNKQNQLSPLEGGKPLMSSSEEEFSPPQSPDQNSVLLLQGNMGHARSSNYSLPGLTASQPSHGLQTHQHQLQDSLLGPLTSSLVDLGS
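Compounds are tested against tagged Six1 and Eya2 proteins bridged by glutathione donor and nickel acceptor beads; after a one-hour incubation at 37 °C without light, AlphaScreen emission is recorded.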
IL1B secr inh: qHTS for Inhibitors of Inflammasome Signaling: IL-1-beta AlphaLISA Primary Screen. activity change, % at 57.5 µM. THP-1 LPS/ATP IL-1B secretion, AlphaLISA, 16 h; hits give low values. 360,000 compounds, 4.7% hits; in the data active = activity change below about -50%; inconclusive = mostly about -30% to -49%
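Secreted IL-1B measured by AlphaLISA bead assay after 16 h compound exposure of THP-1 cells; compounds (final up to 57.5 uM) added 1 h before LPS (250 ng/mL) and ATP (1.25 mM) stimulation; lower signal means less secretion.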
DT40 TDP1 CPT: qHTS for Inhibitors of human tyrosyl-DNA phosphodiesterase 1 (TDP1): qHTS in cells in presence of CPT; chicken DT40 Tdp1-/-;hTDP1 cells + 20 nM CPT, ATP luminescence, 48 h; Potency, µM (titrated, usually from 46.2 µM), without a hit: top-dose activity change, negative = growth inhibition, usual class: inhibitors; 420,000 compounds, 12% hits; AID 686979, 2013; also: potency is read from the fitted curve at half-maximal effect; nearly all actives have a fitted effect of over 55% in size
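Cell growth measured by CellTiter-Glo luminescence after a minimum 48 h, 37 C compound exposure with 20 nM CPT in Tdp1-knockout DT40 cells stably expressing hTDP1, seeded 400/well; qHTS titration format.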
TDP1 inh: qHTS Assay for Inhibitors of Tyrosyl-DNA Phosphodiesterase (TDP1); recombinant TDP1, AlphaScreen DNA substrate cleavage; Potency, µM (titrated, usually from 130 µM), for inactives: at the top dose activity change, negative = inhibition, most hits filed as inhibitors; 350,000 compounds, 0.28% hits; also: potency is read from the fitted curve at half-maximal effect; nearly all actives have a fitted effect of over 40% in size
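AlphaScreen read-out: signal falls as enzyme removes the 3' tyrosine-FITC from a 5'-biotinylated DNA oligo (15 nM, 5 min, RT). Enzyme was E. coli-made recombinant Tdp1 at 1 nM, exposed to compound for 15 min beforehand; beads 10 ug/ml, 10 min.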
TDP1 cell noCPT: qHTS for Inhibitors of human tyrosyl-DNA phosphodiesterase 1 (TDP1): qHTS in cells in absence of CPT; DT40 Tdp1-/- hTDP1 cells, no CPT, ATP luminescence, 48 h; AID 686978, 2013; Potency, µM (titrated, usually from 46.2 µM), for the others: top-dose activity change, negative = growth inhibition, most hits filed as inhibitors; 420,000 compounds, 15% hits; also: potency is read from the fitted curve at half-maximal effect; nearly all actives have a fitted effect of over 55% in size
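Chicken DT40 Tdp1-/- cells stably complemented with human TDP1 were seeded at 400 cells/well with DMSO in place of 20 nM camptothecin. After compound pinning, cells grew at least 48 hr at 37 °C; viability read by CellTiter-Glo luminescence.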
CtBP-E1A blk: qHTS Assay for Inhibitors of the CtBP/E1A Interaction; CtBP / adenovirus E1A interaction (AlphaScreen); AlphaScreen GST-E1A/His-CtBP binding, 1536-well; hits give low values; activity change, % (no concentration beside the values); 340,000 compounds, 0.49% hits; in the data active = activity change below about -65%; inconclusive = mostly about -30% to -63%
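Steps: dispense buffer (Tris pH 8.0, NaCl 300 mM, TCEP 1 mM, BSA, Tween 20); add 5X protein mix (GST-E1A, His-CtBP, 125 nM each); pin 23 nL compound; 2 h at 37 °C, dark; add 5X beads (50 ug/mL); 1 h; read.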
Numbers without * were called inactive; ? = inconclusive; nt = not tested or not shown. Unless noted, calls follow the shape of the dose curve; as a rule, active = well fitted curve in the direction sought with a large enough effect; inconclusive = small, poorly fitted or top-dose-only effect, or another doubt; inactive = no such curve, though single readings can be large; an effect the other way counts as inactive or inconclusive. % is scaled to controls: 0 for no effect and ±100 for the full control effect.

SMILES	Six1-Eya2 inh	IL1B secr inh	DT40 TDP1 CPT	TDP1 inh	TDP1 cell noCPT	CtBP-E1A blk
Cc1ccccc1N(CC(=O)NCc1ccco1)C(=O)CNS(=O)(=O)c1ccc(F)cc1	-2	-13	7%	nt	-14%	-8
CCOc1ccc(NS(=O)(=O)c2ccc(C(=O)N3CCN(c4ncccn4)CC3)cc2)cc1	-1	0	9.2µM*	3%	8.2µM*	-6
CCC(C)NS(=O)(=O)c1ccc(N2CCCCS2(=O)=O)cc1 (stereo not drawn)	nt	nt	?	4%	?	nt
CCOCc1cnc(C)nc1NCC(=O)c1c(C)[nH]c2ccccc12	-13	1	-13%	4%	-21%	-3
Cn1cncc1C#Cc1ccc(N2C(c3ccsc3)=Cc3ccc(F)cc3C2c2c[nH]c3ccccc23)cc1 (stereo not drawn)	2	4	?	nt	?	1
O=C(CCSc1ccc(Cl)c(Cl)c1)NC12CC3CC(CC(C3)C1)C2	20	-4	16µM*	nt	?	21
Clc1cc(Cl)c(Cl)cc1Cl	1	-3	-19%	0%	-21%	0
O=C(CCN1CCN(C/C=C/c2ccccc2)CC1)Nc1ccccc1	-4	-15	-26%	7%	?	-1
Cc1[nH]ccc2cc3nc4ccccc4c3cc12	-16	-58*	5.2µM*	nt	3.7µM*	3
COc1ccc(NC(=O)c2nc(C)c(C3(C)CC(c4ccccc4)=NO3)s2)cc1 (stereo not drawn)	-4	54	1µM*	5%	5.8µM*	3
CC1CCN(Cc2c(C(=O)N/N=C/c3ccc(C(C)C)cc3)nnn2-c2nonc2N)CC1	-3	-4	?	0%	?	7
CCCn1c(-c2ccc(F)cc2)nc2c(N(C)CCN(C)C)nc(C)nc21	nt	nt	nt	7%	nt	nt
COc1ccc(Nc2c(-c3ccc(F)cc3)nc3nc(C)cc(C)n23)cc1	-12	-26	10µM*	nt	16µM*	-2
Cc1cnc(C(=O)OCC(=O)N(C(C)C)C(C)C)cn1	5	1	10%	4%	5%	6
COc1cccc(NS(=O)(=O)c2cc3c4c(c2)C(C)C(=O)N4CCC3)c1 (stereo not drawn)	nt	nt	?	0%	?	nt
COc1ccc(NCc2n[nH]nc2-c2ccccc2)cc1Cl	-19	-18	?	9%	?	-23
c1ccc(C[C@H]2CN=C(Nc3ccccc3)N2CC2CCCC2)cc1	13	-70*	10µM*	nt	12µM*	-26
O=C(NCCCN1CCCCC1)c1[nH]c2ccccc2c1Sc1ccc(Cl)cc1	nt	nt	21µM*	6%	21µM*	nt
O=C(NC1CCCC1)c1cc(S(=O)(=O)N2CCOCC2)c(Cl)cc1Cl	-10	-9	-10%	8%	-21%	0
Cc1cc(NC(=O)c2cccs2)ncc1NC(=O)c1cccc(F)c1	-8	-17	?	-2%	-18%	3
COc1cccc(-c2ccc(NC(=O)C3CCCN(Cc4cnc(N(C)C)s4)C3)cc2)c1 (stereo not drawn)	-18	15	18µM*	11%	23µM*	nt
Cc1nc(NCc2ccco2)c2c3c(sc2n1)CCC3	-18	-80*	13µM*	-14%	13µM*	-7
CCOC(=O)c1ccccc1NC(=O)N(C)CCc1c(C)nn(CC)c1C	nt	nt	21µM*	1%	16µM*	nt
